We go through seven compounds from PubChem BioAssay (Tox21).

The subject of experiment [1] is thyroid hormone receptor (rat, GH3 cells). Nature of the experiment: qHTS assay to identify small molecule agonists of the thyroid receptor (TR) signaling pathway (AID 743066; calls by dose curve). Background: Quantitative high-throughput screening tests each substance at several concentrations.
Experiment [2] has as its target Estrogen receptor (Homo sapiens) (UniProt P03372). The experiment in a line: qHTS assay to identify small molecule antagonists of the estrogen receptor alpha (ER-alpha) signaling pathway (AID 743069; active = well fitted curve in the direction sought with a large enough effect in the signal ratio in the repeat runs, not every such curve was filed as active; the % refers to the signal ratio). In outline:
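ER-alpha-UAS-bla GripTite HEK293 line; 2% charcoal-stripped FBS overnight; plated, 4 hr 37C/5% CO2; cpd in DMSO + 17beta-estradiol, 18 hr 37C; LiveBLAzer B/G FRET substrate 2 hr RT; fluorescence intensity.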

The nature of experiment [3]: qHTS assay to identify small molecule antagonists of the estrogen receptor alpha (ER-alpha) signaling pathway - cell viability counter screen (AID 743074; calls by dose curve;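 also: HEK293 cells carrying ER-alpha-UAS-bla reporter stimulated with 17beta-estradiol; nearly all actives have a fitted effect of over 45% in size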).
Experiment [4] concerns the target Estrogen receptor (Homo sapiens) (UniProt P03372). The experiment in a line: qHTS assay to identify small molecule agonists of the estrogen receptor alpha (ER-alpha) signaling pathway (AID 743075; calls by dose curve;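 also: HEK293 GripTite cells with ER-alpha and UAS-driven beta-lactamase reporter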).
Experiment [5] shares this target. Nature of the experiment: qHTS assay to identify small molecule agonists of the estrogen receptor alpha (ER-alpha) signaling pathway using the BG1 cell line (AID 743079). Also: nearly all actives have a fitted effect of over 20% in size. Also: potency is read from the fitted curve at half-maximal effect.
A short description of experiment [6]: qHTS assay to identify small molecule antagonists of the estrogen receptor alpha (ER-alpha) signaling pathway using the BG1 cell line (AID 743080; calls by dose curve;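 also: BG1 cells stimulated with 17beta-estradiol alongside compound; series mostly up to about 70 µM; nearly all actives have a fitted effect of over 25% in size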). In outline: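 Luciferase inhibition measured with ONE-Glo after 30 min at RT in BG1Luc4E2 cells given test compounds and 17beta-estradiol for 21.5 h at 37 C; CellTiter-Fluor viability read in the same wells beforehand.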

The nature of experiment [7]: qHTS assay to identify small molecule antagonists of the estrogen receptor alpha (ER-alpha) signaling pathway using the BG1 cell line - cell viability counter screen (AID 743081).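 Also: compound given together with 17beta-estradiol as the ER stimulus; series mostly up to about 70 µM; nearly all actives have a fitted effect of over 45% in size.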
The target of another experiment is Aromatase (Homo sapiens) (UniProt P11511). Nature of the experiment: qHTS assay to identify aromatase inhibitors (AID 743083). Also: series mostly up to about 70 µM; nearly all actives have a fitted effect of over 55% in size.
Aromatase (Homo sapiens), sequence (P11511 whole entry, looked up): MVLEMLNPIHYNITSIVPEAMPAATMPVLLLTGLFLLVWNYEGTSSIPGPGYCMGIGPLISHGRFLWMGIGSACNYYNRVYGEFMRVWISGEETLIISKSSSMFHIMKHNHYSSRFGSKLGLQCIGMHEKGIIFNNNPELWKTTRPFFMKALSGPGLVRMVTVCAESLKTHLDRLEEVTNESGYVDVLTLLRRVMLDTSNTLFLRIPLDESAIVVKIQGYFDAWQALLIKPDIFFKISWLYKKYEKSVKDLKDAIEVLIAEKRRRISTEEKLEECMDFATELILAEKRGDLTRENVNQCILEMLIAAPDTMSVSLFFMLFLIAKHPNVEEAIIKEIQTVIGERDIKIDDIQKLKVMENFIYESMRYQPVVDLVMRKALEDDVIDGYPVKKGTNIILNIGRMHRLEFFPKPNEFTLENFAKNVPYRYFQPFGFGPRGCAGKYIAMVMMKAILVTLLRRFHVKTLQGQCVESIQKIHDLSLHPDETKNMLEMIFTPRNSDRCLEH
Experiment [8] can be described thus: qHTS assay to identify aromatase inhibitors - cell viability counter screen (AID 743084).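 Also: cells stimulated with testosterone during compound exposure; nearly all actives have a fitted effect of over 55% in size.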

Results filed as inconclusive are left out. Calls of active or inactive are those of the source. Unless noted, calls follow the shape of the dose curve; as a rule, active = well fitted curve in the direction sought with a large enough effect in the repeat runs; inconclusive = weak or mixed curves; inactive = no such curve, though single readings can be large; an effect the other way counts as inactive or inconclusive.

Estrogen receptor (Homo sapiens), sequence (P03372 whole entry, looked up): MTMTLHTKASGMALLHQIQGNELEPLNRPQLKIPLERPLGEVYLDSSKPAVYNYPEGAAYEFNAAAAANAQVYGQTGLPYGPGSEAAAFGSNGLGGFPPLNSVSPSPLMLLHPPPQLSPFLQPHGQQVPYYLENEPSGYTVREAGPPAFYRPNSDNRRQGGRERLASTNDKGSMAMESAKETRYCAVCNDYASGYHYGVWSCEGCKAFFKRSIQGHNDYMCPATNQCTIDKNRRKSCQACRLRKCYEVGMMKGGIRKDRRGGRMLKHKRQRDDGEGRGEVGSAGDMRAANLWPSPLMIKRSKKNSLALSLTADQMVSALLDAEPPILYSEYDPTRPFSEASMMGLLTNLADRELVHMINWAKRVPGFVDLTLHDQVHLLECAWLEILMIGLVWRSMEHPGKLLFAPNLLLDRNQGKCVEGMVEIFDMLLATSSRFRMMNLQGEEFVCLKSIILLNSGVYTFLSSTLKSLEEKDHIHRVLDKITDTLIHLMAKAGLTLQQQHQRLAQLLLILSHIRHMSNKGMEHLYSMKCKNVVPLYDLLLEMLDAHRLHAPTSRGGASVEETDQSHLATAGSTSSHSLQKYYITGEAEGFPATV

On to `O=C(O)CCCCCCCCCC(=O)O`, for which the Potency result (in [1]; in experiment [3]; in experiment [4]; in experiment [5]; in [6]; with Aromatase (Homo sapiens)) was “inactive” in each case. The outcome in experiment [2], in experiment [7] and in experiment [8] was inactive.
With `CC/C=C\CCCCCCCCCCOC(C)=O`, the Potency result (in experiment [1]; in experiment [3]; in [4]; in [5]; in experiment [6]; with Aromatase (Homo sapiens)) was “inactive” throughout. Also, the call in experiment [2], in [7] and in experiment [8] was inactive.
Consider `CC(=O)c1ccc2ccc3ccccc3c2c1`, for which the Potency result (in experiment [1]; in [3]; in experiment [4]; in the experiment with Aromatase (Homo sapiens)) was “inactive” throughout. In addition, the call in experiment [2], in [7] and in [8] was inactive. Besides, the Potency in experiment [5] was 8.58 µM (active).
As for `CN(C)CCC[C@@]1(c2ccc(F)cc2)OCc2cc(C#N)ccc21`, the Potency entry (in experiment [1]; in experiment [3]; in experiment [4]; in [5]; in experiment [6]; with Aromatase (Homo sapiens)) was “inactive” each time. In addition, the outcome in [7] and in [8] was inactive.
For the compound `COC(=O)C(c1ccccc1Cl)N1CCc2sccc2C1` (configuration not stated), the Potency entry (in experiment [1]; in experiment [3]; in experiment [6]; with Aromatase (Homo sapiens)) was “inactive” each time. Also, the result in experiment [7] and in experiment [8] was inactive.
`CCOC(=O)COc1ccc2c(C)c(CCN(CC)CC)c(=O)oc2c1Cl`: the Potency result (in experiment [1]; in experiment [3]; in experiment [4]; in experiment [5]; in experiment [6]; with Aromatase (Homo sapiens)) was “inactive” throughout. For the same compound, the result in experiment [2], in experiment [7] and in experiment [8] was inactive.
As to `CCCc1ccc(O)c(OC)c1`, the Potency result (in experiment [1]; in [3]; in experiment [4]; in [5]; in experiment [6]; in the experiment with Aromatase (Homo sapiens)) was “inactive” each time. Moreover, the result in experiment [7] and in [8] was inactive.
